The source of these data is PubChem BioAssay.

Activity calls are given as the source filed them. Unless noted, the rule behind the calls is not given here.

In test [1] the test system is Wnt5a (protein binding on small-molecule microarray). The experiment in a line: Wnt5a binders on small-molecule microarray, primary screen, biophysical, 635/667 nm fluorescence (AID 1142).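 Note: fluorescence read at 667 nm with signal to noise per printed feature.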 Conditions: 635 nm fluorescence, higher = more signal.
Test [2] in a line: cell viability in Huh7 cells, primary screen, cytotoxicity control for HCV replication inhibitor project, CellTiter-Glo luminescence, basal, 48 h (AID 1143).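 Note: Huh7 hepatoma cells carrying a hepatitis C replication reporter with no stimulus; test concentration not given here.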 Conditions: Huh7 HCV replicon, higher = more signal, called active from +8 up or from −8 down. A general note: In ATP-based viability assays light output follows the ATP content of the culture.
Test [3] in a line: P. aeruginosa biofilm formation inhibitors, primary screen, PAO1 strain, BacTiter-Glo luminescence, LB-PBS (AID 1144). Conditions: 12 h, higher = more signal.
The nature of test [4]: CREB reporter modulators without forskolin, primary screen, cell-based, PC12, CRE-LacZ reporter, unstimulated (AID 1145). Conditions: no forskolin, luminescence, 4.5 h, higher = more signal, called active from +8 up or from −8 down.
Test [5] can be described thus: CREB reporter modulators under forskolin, primary screen, cell-based, PC12, CRE-LacZ reporter, forskolin-stimulated (AID 1146).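 Note: PC12 cells with 6xCRE LacZ reporter stimulated by forskolin 10 µM; beta-galactosidase reporter signal reflecting CREB driven transcription.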 The settings on record: luminescence, 4.5 h, higher = more signal, called active from +8 up or from −8 down.
The target of test [6] is Streptavidin (Streptomyces avidinii) (UniProt P22629). As to the kind of experiment: streptavidin binders on small-molecule microarray, primary screen, artefact control for SMM compound annotation, biophysical, 635/667 nm fluorescence (AID 1147).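 Note: signal reflects streptavidin binding to arrayed compounds as a control protein.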 Conditions: streptavidin binding, higher = more signal.
A short description of test [7]: small-molecule binders of probe aInhba, primary screen, biochemical, small-molecule microarray, 635/667 nm fluorescence (AID 1148).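 Note: score merges 667nm spot fluorescence with signal-to-noise for antibody binding to printed compounds.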 Conditions: higher = more signal.
Test [8] concerns the target Torsin-1A (Homo sapiens) (UniProt O14656). The experiment in a line: torsin A binders from cell lysate, primary screen, small-molecule microarray, wild-type, 635/667 nm (AID 1149). The settings on record: COS7 hTOR1A-WT lysate, 635 nm fluorescence, higher = more signal.
Test [9] has the same target. As to the kind of experiment: small-molecule binders of mutant TOR1A in lysate, primary screen, cell lysate, small-molecule microarray, COS7 lysate, 635/667 nm fluorescence (AID 1150).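 Note: score pools 667 nm emission and signal to noise measuring lysate protein binding.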 Conditions: COS7 hTOR1A mutant lysate, 635 nm fluorescence, higher = more signal.
The subject of test [10] is Sonic hedgehog protein (Shh). As to the kind of experiment: small-molecule binders of Shh protein, primary screen, biochemical, small-molecule microarray, 635/667 nm fluorescence (AID 1151).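 Note: Shh protein binding to compounds spotted on small-molecule microarray slides; score combines spot fluorescence intensity with signal-to-noise across triplicate slides.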 Conditions: small-molecule microarray binding, 635 nm fluorescence; higher = more signal.
A short description of test [11]: E. coli DRC41 culture turbidity changes, primary screen, E. coli filamentation inducer project, strain DRC41, OD650, 48 h (AID 1152).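 Note: E. coli MC1000 strain DRC41 lacking acrAB efflux pump and sulA.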 The settings on record: E. coli DRC41 (acrAB sulA), higher = more signal, called active from +8 up or from −8 down.
The nature of test [12]: small-molecule binders of probe aLefty1, primary screen, biochemical, small-molecule microarray, 635/667 nm fluorescence (AID 1153).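 Note: score merges spot fluorescence with signal-to-noise ratio from the scanned slide images.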 The settings on record: higher = more signal.
Test [13] can be described thus: PSAC antagonists in infected red cells, primary screen, cell-based, P. falciparum Indochina, OD700, 1 h (AID 1154). Conditions: P. falciparum Indochina infected RBC osmotic lysis, higher = more signal, called active from +8 up or from −8 down.
Test [14] can be described thus: PSAC antagonists in infected red cells, primary screen, cell-based, P. falciparum Indochina, OD700, 2 h (AID 1155).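 Note: lysis reports solute entry through the parasite surface anion channel PSAC; channel blockers reduce lysis of infected cells.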 The settings on record: P. falciparum Indochina infected erythrocytes, osmotic lysis OD700; higher = more signal, called active from +8 up or from −8 down.
Test [15] can be described thus: osmotic lysis modulators in infected erythrocytes, primary screen, PSAC antagonist project, cell-based, P. falciparum Indochina, OD700, 3 h (AID 1156). The settings on record: higher = more signal, called active from +8 up or from −8 down.
Test [16] is described as follows: PSAC antagonists in infected red cells, primary screen, cell-based, P. falciparum Indochina, OD700, 18 h (AID 1157). The settings on record: P. falciparum Indochina infected erythrocytes, osmotic lysis OD700, 18 h; higher = more signal, called active from +8 up or from −8 down.
Test [17] is described as follows: modulators of S6 phosphorylation in cells, primary screen, cell-based, A549, cytoblot, luminescence, serum-stimulated (AID 1158).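 Note: serum-stimulated A549 lung adenocarcinoma cells; signal is phosphorylated S6 detected by cytoblot immunostaining with HRP secondary.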 Conditions: A549 phospho-S6 cytoblot, 5 h, higher = more signal.
Test [18] concerns the target NADPH oxidase 2 (Homo sapiens) (UniProt P04839). The experiment in a line: NOX2-dependent H2O2 signal modulators, primary screen, NOX inhibitor project, cell-based, HEK293-NOX2, PMA-stimulated, Amplex Red fluorescence (AID 1159). Note: test concentration not given here. Conditions: 45 min, higher = more signal, called active from +8 up or from −8 down.
Test [19] has as its target NADPH oxidase 4 (Homo sapiens) (UniProt Q9NPH5). As to the kind of experiment: NOX4-dependent H2O2 signal modulators, primary screen, NOX inhibitor project, cell-based, HEK293-NOX4, tetracycline-induced, Amplex Red fluorescence (AID 1160). Conditions: 45 min, higher = more signal, called active from +8 up or from −8 down.
Test [20] concerns the target NADPH oxidase 5 (Homo sapiens) (UniProt Q96PH1). The experiment in a line: NOX5-dependent H2O2 signal modulators, primary screen, NOX inhibitor project, cell-based, HEK293-NOX5, Amplex Red fluorescence (AID 1161). Conditions: HEK293-NOX5, ionomycin, 45 min, higher = more signal.

Chain of Streptavidin (Streptomyces avidinii) (P22629 whole entry, looked up): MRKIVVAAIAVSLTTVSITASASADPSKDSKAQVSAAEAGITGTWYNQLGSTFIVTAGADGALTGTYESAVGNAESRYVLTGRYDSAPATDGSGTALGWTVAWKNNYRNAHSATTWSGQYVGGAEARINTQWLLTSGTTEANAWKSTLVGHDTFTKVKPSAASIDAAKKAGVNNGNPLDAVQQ
Chain of Torsin-1A (Homo sapiens) (O14656 whole entry, looked up): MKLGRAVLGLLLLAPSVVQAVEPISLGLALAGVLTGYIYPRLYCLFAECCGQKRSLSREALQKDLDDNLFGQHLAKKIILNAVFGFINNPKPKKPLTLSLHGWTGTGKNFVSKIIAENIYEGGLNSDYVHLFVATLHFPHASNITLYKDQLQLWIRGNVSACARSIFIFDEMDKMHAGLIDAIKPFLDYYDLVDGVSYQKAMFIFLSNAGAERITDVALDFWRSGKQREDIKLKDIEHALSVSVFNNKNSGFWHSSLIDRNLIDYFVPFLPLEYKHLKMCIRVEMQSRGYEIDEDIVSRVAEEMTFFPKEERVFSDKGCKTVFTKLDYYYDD
Chain of NADPH oxidase 2 (Homo sapiens) (P04839 whole entry, looked up): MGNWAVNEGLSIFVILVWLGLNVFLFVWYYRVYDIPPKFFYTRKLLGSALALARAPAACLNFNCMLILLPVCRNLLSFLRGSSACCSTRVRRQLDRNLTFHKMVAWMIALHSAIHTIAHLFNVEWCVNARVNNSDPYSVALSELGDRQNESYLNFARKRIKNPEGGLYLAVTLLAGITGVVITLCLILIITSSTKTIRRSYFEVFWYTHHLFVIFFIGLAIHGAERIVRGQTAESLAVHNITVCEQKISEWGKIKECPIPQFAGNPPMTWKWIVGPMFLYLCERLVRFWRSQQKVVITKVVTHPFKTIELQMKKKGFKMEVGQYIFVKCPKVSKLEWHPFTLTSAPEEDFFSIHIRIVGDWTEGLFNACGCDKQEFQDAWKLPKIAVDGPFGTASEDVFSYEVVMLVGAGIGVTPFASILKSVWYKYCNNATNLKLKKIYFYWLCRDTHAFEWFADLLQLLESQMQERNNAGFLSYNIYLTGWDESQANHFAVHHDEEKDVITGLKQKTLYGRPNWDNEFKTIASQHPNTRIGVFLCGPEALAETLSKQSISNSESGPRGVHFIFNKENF
Chain of NADPH oxidase 5 (Homo sapiens) (Q96PH1 whole entry, looked up): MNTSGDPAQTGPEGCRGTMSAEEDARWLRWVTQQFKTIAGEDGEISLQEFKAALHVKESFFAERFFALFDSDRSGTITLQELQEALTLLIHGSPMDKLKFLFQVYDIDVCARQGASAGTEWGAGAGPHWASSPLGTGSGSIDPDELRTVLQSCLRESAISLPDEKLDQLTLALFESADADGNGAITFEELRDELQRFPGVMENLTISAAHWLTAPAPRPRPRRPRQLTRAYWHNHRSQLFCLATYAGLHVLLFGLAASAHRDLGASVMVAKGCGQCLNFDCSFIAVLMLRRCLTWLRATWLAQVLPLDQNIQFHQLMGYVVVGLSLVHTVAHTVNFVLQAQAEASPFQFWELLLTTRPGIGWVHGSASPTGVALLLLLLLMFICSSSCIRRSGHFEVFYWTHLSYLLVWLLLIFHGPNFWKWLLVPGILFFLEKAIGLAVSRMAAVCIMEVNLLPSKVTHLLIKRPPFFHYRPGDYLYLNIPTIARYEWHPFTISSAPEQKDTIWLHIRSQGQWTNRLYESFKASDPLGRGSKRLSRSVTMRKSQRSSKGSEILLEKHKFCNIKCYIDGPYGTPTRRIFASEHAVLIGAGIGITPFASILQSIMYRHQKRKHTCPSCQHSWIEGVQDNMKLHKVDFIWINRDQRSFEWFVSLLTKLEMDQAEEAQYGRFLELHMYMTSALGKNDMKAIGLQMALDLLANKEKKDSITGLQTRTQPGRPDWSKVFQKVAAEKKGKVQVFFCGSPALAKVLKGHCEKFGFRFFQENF
Chain of NADPH oxidase 4 (Homo sapiens) (Q9NPH5 whole entry, looked up): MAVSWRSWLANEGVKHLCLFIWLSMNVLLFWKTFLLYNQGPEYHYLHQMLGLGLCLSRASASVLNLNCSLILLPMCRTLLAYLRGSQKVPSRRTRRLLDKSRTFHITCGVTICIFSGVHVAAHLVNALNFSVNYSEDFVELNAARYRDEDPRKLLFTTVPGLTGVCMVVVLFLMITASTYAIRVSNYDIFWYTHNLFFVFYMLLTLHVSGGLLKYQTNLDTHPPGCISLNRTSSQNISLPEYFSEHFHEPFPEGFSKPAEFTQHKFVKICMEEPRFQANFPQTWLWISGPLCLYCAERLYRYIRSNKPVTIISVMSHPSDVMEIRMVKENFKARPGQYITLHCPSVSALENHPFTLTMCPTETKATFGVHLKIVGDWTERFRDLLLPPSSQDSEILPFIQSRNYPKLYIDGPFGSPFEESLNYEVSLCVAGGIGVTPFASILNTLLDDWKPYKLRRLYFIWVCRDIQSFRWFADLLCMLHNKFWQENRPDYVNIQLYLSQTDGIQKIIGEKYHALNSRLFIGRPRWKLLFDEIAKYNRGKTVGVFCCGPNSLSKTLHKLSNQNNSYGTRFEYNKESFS

For `CCCNC(=O)[C@@]1(C)c2ccccc2C(=O)N(c2ccc(C)cn2)[C@H]1c1ccc(CO)cc1`, the composite z-score is -0.297 in test [1]; -0.516 in test [6]; 0.0398 in [7]; 0.399 in [8]; 0.266 in test [9]; 0.224 in test [10]. The composite z-score in test [12] came out at 0.0533. The z-score was 0.242 (inactive) in test [2]; -0.31 (inactive) in test [3]; 1.29 (inactive) in test [4]; -0.0049 (inactive) in test [5]; -0.819 (inactive) in test [11]; 1.57 (inactive) in test [13]. Also, the z-score in test [14] was 0.123 (inactive); in [15] it was 0.181 (inactive); in [16] it was 0.0101 (inactive); in test [17], 0.426; in test [18] it was -1.23 (inactive); in test [19], 0.155 (inactive). The same molecule came in with a z-score in test [20] of 0.238.
As to `COC(=O)[C@@]1(Cc2ccc(OC)cc2)[C@H]2c3cc(C(=O)N4CCCC4)n(CCc4c[nH]c5ccc(O)cc45)c3C[C@H]2CN1C(=O)c1ccccc1`, the composite z-score in test [1] is 0.431; in test [6] it was 0.971; in test [7], 0.192; in [8] it was 0.132; in test [9] it was 0.318; in [10] it was -0.229. In test [12], this molecule gave a composite z-score of 0.302. Further, the z-score in [2] was -0.759 (inactive); in [3] it was 0.34 (inactive); in [4], 0.587 (inactive); in test [5] it was -0.397 (inactive); in [11], -0.0255 (inactive); in [13], 8.22 (active). In addition, the z-score in [14] is 0.847 (inactive); in test [15], 1.27 (inactive); in test [16] it was 1.11 (inactive); in test [17], -0.029; in test [18], -0.648 (inactive); in test [19], -6.51 (inactive). Also, the z-score in test [20] is -3.5.
On to `[N-]=[N+]=Nc1ccccc1C[C@]1(C(=O)NCCN2CCOCC2)COC(c2ccc(OCCCO)cc2)=N1`, for which the composite z-score in test [1] was 0.898; in test [6] it was 1.25; in test [7], 0.0497; in test [8], 0.707; in test [9] it was 1.75; in [10], 0.0324. In test [12], the composite z-score came out at 0.111. Moreover, the z-score in test [2] was -1.06 (inactive); in test [3] it was 0.783 (inactive); in [4], 0.754 (inactive); in test [5], 1.45 (inactive); in test [11], 1.87 (inactive); in test [13], 21.5 (active). Besides, the z-score in test [14] is 4.14 (inactive); in test [15] it was 2.57 (inactive); in test [16], 0.913 (inactive); in test [17], 0.148; in [18], 2.89 (inactive); in [19], 1.12 (inactive). This molecule also returned a z-score in test [20] of -0.481.
With `O=C1OCCC=C[C@H]2OC34C=CCN(Cn5nnc6ccccc65)C(=O)[C@H]3N(CCCO)C(=O)[C@@H]4C12` (stereo not given in full), the composite z-score in [1] was -0.197; in [6], -1.01; in test [7], -0.161; in test [8], -0.444; in test [9] it was -2.04; in test [10], -0.128. The same molecule displayed a composite z-score in test [12] of -0.321. Moreover, the z-score was -2.61 (inactive) in test [2]; -0.413 (inactive) in [3]; -0.903 (inactive) in [4]; -0.242 (inactive) in test [5]; 1.24 (inactive) in test [11]; 0.502 (inactive) in [13]. Moreover, the z-score is -1.23 (inactive) in test [14]; 1.65 (inactive) in [15]; -1.32 (inactive) in test [16]; 0.601 in test [17]; 0.813 (inactive) in [18]; -0.341 (inactive) in test [19]. In test [20], this molecule yielded a z-score of -1.35.
